PubChem BioAssay (NCATS)
Results filed as inconclusive are left out. The source made the active and inactive calls. The call rests on the fitted dose curve; in most records, active means well fitted inhibition curve with a large enough effect; inconclusive means small, poorly fitted or top-dose-only effect; inactive means flat fitted curve, though single readings scatter.

Legend:
Experiment in all cases: qHTS profiling for inhibitors of Plasmodium falciparum proliferation (AID 504749); further: nearly all actives have a fitted effect of over 60% in size
Conditions in all cases: P. falciparum in erythrocytes, SYBR Green DNA, 72 h; series mostly up to 28.7 µM
[1] = tested on: CP250
Summary of the method: (§1)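 Quantitative HTS: compounds pinned into medium, infected erythrocytes added (0.3% parasitemia, 2.5% hematocrit), 72 h culture at 37 C under 5% CO2. Saponin/Triton lysis with SYBR Green I, overnight RT, then fluorescence read.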

[2] = tested on: CP252
Summary of the method: as §1

[3] = tested on: CP256
Summary of the method: as §1

[4] = tested on: CP260
Summary of the method: as §1

[5] = tested on: CP262
Summary of the method: as §1

[6] = tested on: CP265
Summary of the method: as §1

[7] = tested on: CP266
Summary of the method: as §1

[8] = tested on: CP268
Summary of the method: as §1

[9] = tested on: CP269
Summary of the method: as §1

[10] = tested on: CP286
Summary of the method: as §1

Measured: Potency
Potency means the concentration at half of the fitted maximal effect.

Nc1ccn([C@@H]2CS[C@H](CO)O2)c(=O)n1
inactive: all assays above

CC[C@H]1CN2CCc3cc(OC)c(OC)cc3[C@H]2C[C@@H]1C[C@@H]1NCCc2cc(OC)c(OC)cc21
active: [1] 316 nM | [2] 562 nM | [3] 355 nM | [4] 126 nM | [5] 757 nM | [6] 447 nM | [7] 675 nM | [8] 426 nM | [9] 301 nM | [10] 158 nM

COC(=O)C[C@](O)(CCCC(C)(C)O)C(=O)O[C@@H]1C(OC)=C[C@]23CCCN2CCc2cc4c(cc2[C@H]13)OCO4
active: [1] 28.2 nM | [2] 31.6 nM | [3] 31.6 nM | [4] 28.2 nM | [5] 33.8 nM | [6] 31.6 nM | [8] 37.9 nM | [9] 33.8 nM | [10] 28.2 nM

O=C(O)CO.[NH2-].[NH2-].[Pt+2]
inactive: all assays above

C[C@H]1C[C@@H]2[C@@H]([C@@H](O)C[C@@]3(C)[C@H]2CC[C@]3(O)C(=O)CO)[C@@]2(C)C=CC(=O)C=C12
inactive: all assays above

Nc1ccn([C@@H]2O[C@H](CO)[C@H](O)C2(F)F)c(=O)n1
active: [1] 5010 nM | [2] 3550 nM | [3] 1580 nM | [4] 3980 nM | [5] 2690 nM | [6] 3980 nM | [7] 4780 nM | [8] 6010 nM | [9] 4780 nM | [10] 3980 nM

COc1cc(C(=O)NS(=O)(=O)c2ccccc2C)ccc1Cc1cn(C)c2ccc(NC(=O)OC3CCCC3)cc12
not listed: [9]
inactive: all other assays above

COC(=O)C1=C(C)NC(C)=C(C(=O)OCCN2CCN(C(c3ccccc3)c3ccccc3)CC2)C1c1cccc([N+](=O)[O-])c1 (stereo unspecified)
active: [1] 4470 nM | [2] 2820 nM | [3] 3550 nM | [4] 2510 nM | [5] 4780 nM | [7] 6750 nM | [8] 4780 nM | [9] 4260 nM | [10] 2510 nM

CCC1=C[C@@H]2CN(C1)Cc1c([nH]c3ccccc13)[C@@](C(=O)OC)(c1cc3c(cc1OC)N(C)[C@@H]1[C@@](O)(C(=O)OC)[C@H](OC(C)=O)[C@]4(CC)C=CCN5CC[C@]31[C@@H]54)C2
active: [1] 3980 nM | [2] 2820 nM | [3] 2000 nM | [4] 2820 nM | [5] 3010 nM | [6] 2000 nM | [7] 4260 nM | [8] 3380 nM | [9] 1900 nM | [10] 2000 nM

CC1(C)O[C@@H]2C[C@@H]3[C@H]4C[C@@H](F)C5=CC(=O)C=C[C@]5(C)[C@@]4(F)[C@@H](O)C[C@]3(C)[C@]2(C(=O)CO)O1
not listed: [7] | [8] | [9]
inactive: all other assays above

CN1c2cc(O)c(N=NC(N)=O)cc2CC1S(=O)(=O)O (stereo unspecified)
inactive: all assays above

COc1c(N2C[C@@H]3CCCN[C@H]3C2)c(F)cc2c(=O)c(C(=O)O)cn(C3CC3)c12
not listed: [8]
inactive: all other assays above

Nc1ccc(S(=O)(=O)Nc2ncccn2)cc1
inactive: all assays above

CC(C)(C)NC(=O)[C@H]1CN(Cc2cccnc2)CCN1C[C@@H](O)C[C@@H](Cc1ccccc1)C(=O)N[C@H]1c2ccccc2C[C@H]1O
active: [2] 12600 nM | [9] 13500 nM
inactive: [5]

CC=CC1=C(C(=O)O)N2C(=O)[C@H](NC(=O)[C@H](N)c3ccc(O)cc3)[C@@H]2SC1
inactive: all assays above

O=c1[nH]c(=O)n(C2CCCO2)cc1F (stereo unspecified)
inactive: all assays above
